Results taken from the OligoGym collection.

What follows are sequences tested against HNF1A (assay: pooled miR-30 sensor sort-seq; sequence = guide strand). Conditions: shRNA.
Also: reference of the scale not given here.

Q: With TGAGCTCTGGTACAGCACCAGG as the sequence, how does the sensor-assay potency score (higher = more potent) read?
A: -1.55

Q: With TTCTGTACTCAGCAGGCTGTGG as the sequence, how does the sensor-assay potency score (higher = more potent) read?
A: -0.687

Q: Which sensor-assay potency score (higher = more potent) does the source give for TAGCGTCTCTCGCTCCTCCTTG here?
A: -0.628

Q: Which sensor-assay potency score (higher = more potent) does the source give for TAGGACTTGACCATCTTCGCCA here?
A: 0.419

Q: Which sensor-assay potency score (higher = more potent) does the source give for TACTTCTGCAGTCTCACTGGTC here?
A: -0.169

Q: With ATCGTCGTCCGTCTCGTCCTCG as the sequence, how does the sensor-assay potency score (higher = more potent) read?
A: -0.832

Q: How did the sensor-assay potency score (higher = more potent) turn out when TACAGCACCAGGCTGCTGGAGG was run?
A: -0.908

Q: How did the sensor-assay potency score (higher = more potent) turn out when ATGAAGGTCTCGATGACGCTGT was run?
A: 0.222

Q: With TGGTTGGTAGCTCATCACCTGT as the sequence, how does the sensor-assay potency score (higher = more potent) read?
A: -1.74

Q: For TTGATGACCGGCACACTCTGTG, which sensor-assay potency score (higher = more potent) is on record?
A: 0.355

Q: Which sensor-assay potency score (higher = more potent) does the source give for TTGTAGACACGCACCTCCGTGA here?
A: -0.58

Q: TTGCTGGAGTCTGAGCTCTGGT was tested. Which sensor-assay potency score (higher = more potent) did it give?
A: -1.14

These sequences were tested against HNRNPL in the same assay as above. Conditions: shRNA.

Q: TAGTGTAAAGAACATCCGTGGT was tested. Which sensor-assay potency score (higher = more potent) did it give?
A: -0.214

Q: Which sensor-assay potency score (higher = more potent) does the source give for TTGAACTGAGTCAAATTCCACC here?
A: -0.367

Q: How did the sensor-assay potency score (higher = more potent) turn out when TAGAGTAGTTGACAAAAGCTGG was run?
A: -0.329

Q: With TTGAACACATTCAAGCGTGTAG as the sequence, how does the sensor-assay potency score (higher = more potent) read?
A: 0.215
